This note sets out measurements from PubChem BioAssay AID588740 (National Center for Advancing Translational Sciences (NCATS), 2011).

Calls of active or inactive are those of the source. No rule for the calls is given here.

A short description of this assay: PC3M Cytotoxicity Assay for Compounds that Inhibit the Perinuclear Compartment: SAR. As to conditions: PC3M-GFP viability, ATPLite luminescence, 24 h. The text has this: The perinucleolar compartment (PNC) is a non-membrane-bound nuclear subdomain that is associated with but structurally distinct from the nucleolus. The PNC is a heritable trait, in which the number of PNCs per cell in daughter cells often mimics that of their mother cells. The PNC is heterogeneous in shape, is stable through interphase, disassembles during mitosis, and reassembles in early G1. The PNC is concentrated with newly synthesized RNA polymerase III (pol III) RNAs (MRP RNA, RNAse P H1 RNA, hY RNAs[hY1, 2, 5], Alu RNA, and SRP [7SL] RNA) and RNA binding proteins (nucleolin, PTB, CUG-BP, KSRP, Raver1, Raver2, and Rod). […] Extensive in vitro studies have shown that the PNC is unique to tumor cells and preferentially forms in tumor cells derived from solid tissues. Examination of cancer cell lines from various origins and malignant capacities has shown that PNC prevalence correlates with the malignancy of tumors and has the potential to be developed as a pan-cancer prognostic marker. […] Although the PNC is associated with a DNA locus and a handful of components have been identified, much remains to be investigated regarding the structure and function of the PNC and its mechanistic link to cancer. […]
1. […] Luminescencent signal was detected on a Viewlux CCD based imager (PerkinElmer) with a clear filter and a 30 second integration time. […]
(In general: Cellular ATP, detected with luciferase, serves as a proxy for viable cell number.)
On to `N=c1c2c(-c3ccccc3)c(-c3ccccc3)n(Cc3ccccc3)c2ncn1C1CCC(O)CC1` (stereo unspecified), for which the AC50 (commonly the concentration at which the activity in the assay is half-maximal) is 9.96 µM (active).
